Screens: PubChem, National Center for Advancing Translational Sciences (NCATS)
In the library only some 7.5% were active in any assay of this set; here they are far more common.
Rab9 prom act = Rab9 promoter activation | Huh7 Rab9 promoter-luciferase reporter, luminescence, 24 h | Potency, µM (doses to about 9.22 µM), for inactives: at the top dose activation, negative = inhibition, actives largely listed as activators | 320,000 compounds, 2.8% hits; also: % of control where 0% means no effect; nearly all actives have a fitted effect of over 60% in size
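Huh7 reporter line, Rab9 promoter upstream of luciferase. Compound exposure 24 h at 37 °C in reduced-serum medium with 10% FBS. Read-out: luminescence.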
NPC1 prom act = NPC1 promoter activation; Potency, µM (highest dose often 9.22 µM), inactives show at the highest dose activation, actives largely listed as activators; Huh7 NPC1 promoter luciferase reporter, 24 h; 320,000 compounds, 2.4% hits; also: % of control where 0% means no effect; nearly all actives have a fitted effect of over 60% in size
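Huh7 reporter cells (NPC1 promoter driving luciferase) are dosed with compound for 24 h at 37 °C, 5% CO2; luciferase detection reagent is then added and luminescence measured after 10 min at ambient temperature.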
FLuc modulator = inhibits or activates purified firefly luciferase, miR-21 counter-screen; P08659; purified FLuc, Km substrates, luminescence inhibition; Potency, µM (titrated, usually from 57.5 µM), inactives show at the top dose activity change, negative = inhibition, actives largely listed as inhibitors; 360,000 compounds, 6.9% hits; AID 588342;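 also: plate controls were vehicle for no effect and reference inhibitor for full effect; nearly all actives have a fitted effect of over 55% in size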
Target sequence (P08659 whole entry, looked up): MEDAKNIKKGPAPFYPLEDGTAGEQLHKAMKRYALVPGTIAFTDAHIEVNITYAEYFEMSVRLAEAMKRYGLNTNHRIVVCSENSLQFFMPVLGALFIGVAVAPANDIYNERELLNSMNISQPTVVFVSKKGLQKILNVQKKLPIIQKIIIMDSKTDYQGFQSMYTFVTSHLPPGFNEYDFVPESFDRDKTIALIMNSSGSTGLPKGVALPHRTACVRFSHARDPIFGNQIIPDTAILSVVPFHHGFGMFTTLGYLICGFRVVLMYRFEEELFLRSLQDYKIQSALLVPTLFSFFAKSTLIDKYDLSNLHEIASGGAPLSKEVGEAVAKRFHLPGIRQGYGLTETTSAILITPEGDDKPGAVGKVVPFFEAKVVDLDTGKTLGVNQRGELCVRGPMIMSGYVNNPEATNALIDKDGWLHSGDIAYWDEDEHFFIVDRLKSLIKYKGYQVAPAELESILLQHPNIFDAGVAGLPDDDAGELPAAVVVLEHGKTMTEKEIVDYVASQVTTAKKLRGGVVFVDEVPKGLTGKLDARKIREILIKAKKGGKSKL
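Purified P. pyralis luciferase, 10 nM final, with Km-level 10 uM D-luciferin and 10 uM ATP in 50 mM Tris acetate pH 7.5, 10 mM Mg acetate, 0.01% Tween-20, 0.05% BSA; 6-point qHTS titration about 60 µM downward; luminescence read.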
SMN2 splice enh = SMN2 splice variant enhancement; HEK293 SMN2-luciferase splicing reporter, luminescence, 30-36 h; Potency, µM (highest dose often 46.1 µM), inactives show top-dose activity change, positive = activation, actives largely listed as activators; 210,000 compounds, 2.8% hits; also: % of control where 0% means no effect; nearly all actives have a fitted effect of over 55% in size
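HEK293 cells carry an SMN2 […]–luciferase reporter in which exon 7 inclusion puts luciferase in frame. Cells were plated 10-12 h before compound addition, then incubated 30-36 h at 37C. ONE-Glo luminescence was read; sodium butyrate at 4.5 mM final served as control.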
ELG1 genotoxic = genotoxicity induction in ELG1-luciferase HEK293T cells; Potency, µM (titrated, usually from 46 µM), without a hit: at the highest dose activity change, positive = activation, most hits filed as activators; HEK293T ELG1-luciferase reporter, luminescence, 16 h; AID 504466; 330,000 compounds, 1.3% hits; also: % of control where 0% means no effect; nearly all actives have a fitted effect of over 60% in size
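Cells (2,000/well) expressing the ELG1-luciferase fusion are dosed by pin tool and kept 16 hr at 37 °C, 5% CO2. Signal comes from ONE-Glo luciferase reagent after 30 min at room temperature.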
The depositor's hits bear a star; ? = inconclusive; . = no result given; [ ] = remark or other dose. Calls follow the shape of the dose curve; as a rule, active = well fitted curve in the direction sought with a large enough effect; inconclusive = small, poorly fitted or top-dose-only effect, or another doubt; inactive = no such curve, though single readings can be large; an effect the other way counts as inactive or inconclusive. Potency is read from the fitted curve at half-maximal effect.

SMILES	Rab9 prom act	NPC1 prom act	FLuc modulator	SMN2 splice enh	ELG1 genotoxic
Nc1c(-c2ccccc2)cnn1-c1ccccc1	3.5µM*	3.2µM*	11µM*	.	?
CC(C)(C)c1ccc(OCc2nc3ccccc3n2CCOc2ccccc2)cc1	.	.	-5%	-35%	.
CCCN1CCC(=O)N([C@H](CSc2ccc(OC)cc2)CC(C)C)CC1	?	?	15µM*	.	?
COc1ccc(/C(N)=N/OC(=O)Cc2cccs2)cc1	3.2µM*	?	12µM*	?	?
Nc1ccc(-c2nc3cc(N)ccc3n2CCO)cc1	1%	1%	0%	.	0%
Cc1nn(-c2ccccc2)c(N)c1Sc1cccc([N+](=O)[O-])c1	-5%	-2%	-2%	-32%	-1%
CC(=O)Nc1ccc(NC(=O)CSc2nnc(-c3cccnc3)o2)cc1	-3%	-1%	1%	.	-6%
CCOC(=O)N1CCN(C(=O)c2c[nH]c3ccc(S(=O)(=O)N(C)c4ccc(OCC)cc4)cc3c2=O)CC1	-5%	0%	3%	.	0%
Cc1ccc(-c2nnc(SCC(=O)NCCC(C)C)nc2-c2ccc(C)cc2)cc1	.	.	-14%	.	.
CC(=O)Cc1nsc(NC(=O)c2ccc(-c3cc(Cl)ccc3Cl)o2)n1	-1%	-11%	13µM*	-14%	-6%
CCOC(=O)Cc1c(C)nc2c(-c3ccccc3)c(-c3ccccc3)[nH]n2c1=O	0%	2%	-12%	4.5µM*	-4%
Cc1ccnc(NC(=O)Nc2cccc(F)c2)c1	1µM*	1.6µM*	0.95µM*	3.5µM*	0.92µM*
CC(OC(=O)/C=C/c1cccs1)C(=O)NC1CCCCC1C (centres undefined)	1%	1%	4%	.	-3%
O=C(Cn1c(=O)n(-c2ccccc2)c(=O)c2c3c(sc21)CCC3)c1ccc(Br)cc1	.	.	-10%	4%	.
Cc1ccccc1NC(=O)Cc1nc(COC(=O)c2ccc(Cl)c(S(N)(=O)=O)c2)cs1	1%	-4%	4%	.	3%
COc1ccc(CNC(=O)CCCC2=NS(=O)(=O)c3ccccc3N2)cc1	0%	5%	-2%	.	-2%
O=c1cc(-c2ccc(O)cc2)oc2c(O)c(O)c(O)c(O)c12	-1%	-5%	1%	.	-1%
c1ccc(-c2nnn(C34CC5CC(CC(C5)C3)C4)n2)cc1	18%	7%	17µM*	?	?
CCOc1ccc(C(=O)Nc2cccc(-c3nc4cccnc4s3)c2C)cc1OCC	.	.	2%	.	.
O=C(COCC(=O)N/N=C/c1ccc(F)cc1)N/N=C/c1ccc(F)cc1	2%	0%	8.5µM*	10%	4%
C(=N\N=C\c1ccccn1)/c1ccccn1	-2%	0%	12µM*	.	-2%
Cc1ccc2oc(-c3ccc(NC(=O)c4ccncc4)cc3O)nc2c1	24%	0%	?	.	?
Cc1[nH]c2ccc(C(=O)Nc3ccncc3)cc2c1C	5%	-1%	17µM*	.	-2%
Cn1c(SCC(=O)c2ccccc2)nc2cccnc21	-9%	1%	-4%	-17%	6%
Cc1nn(Cc2ccccc2Cl)c(Cl)c1C(=O)NCCc1ccccc1	1.6µM*	4µM*	3.8µM*	11µM*	?
SMILES	Rab9 prom act	NPC1 prom act	FLuc modulator	SMN2 splice enh	ELG1 genotoxic
CCCC(=O)Nc1ccc(C(=O)Nc2nc(CC(=O)OCC)cs2)cc1	-1%	1%	15µM*	-3%	-1%
CC(NS(=O)(=O)c1ccc(Cl)c(Cl)c1)C(=O)OCC(=O)N1CCCCCC1 (centres undefined)	1%	-1%	3%	.	0%
Cc1ccc(OCC(=O)NNC(=S)NC(=O)C2CC2)c(C)c1	-8%	-5%	13µM*	.	8%
C=C/C(=C\C)C[C@@H](CC(=O)N[C@@H](CCC(=O)O)CC(=O)O)NC(=O)[C@@H]1CNCC[C@H]1NC(=O)C[C@@H](NC(=O)C[C@H](Cc1ccccc1)NC(=O)[C@@H]1CCCC[C@H]1N)C(C)C	.	.	.	7%	.
Cc1ccc(NC(=O)CSc2ccc(C(N)=O)cc2[N+](=O)[O-])cc1C	3%	1%	1%	7%	5%
CC(C)(C)OC(=O)CN1C(=O)S/C(=C\c2ccc(-c3cccc(C(=O)O)c3)o2)C1=O	3.2µM*	?	15µM*	.	?
COc1cccc(Nc2ncc3nc(-c4cc(F)cc(F)c4)c(=O)n(C4CC4)c3n2)c1	.	.	.	-1%	.
Cc1cc(OCC(=O)Nc2ccc3c(c2)OCCO3)ccc1Cl	4%	1%	19µM*	-9%	17%
